Measurements taken from PubChem BioAssay (EPA / NIEHS).
Calls of active or inactive are those of the source. The calls were made as follows: active = hit-call score of the fitted dose curve at least 0.9, where 1 is the maximum; inactive = score below 0.9.

What follows are molecules tested on Keratin 19 (KRT19), KRT19 (gene 3880) (assay: LTEA_HepaRG_KRT19: Life Technologies and Expression Analysis (LTEA) Assay for Keratin 19 (KRT19) using HepaRG (AID 2283512)). Conditions: mRNA level, 48 h; actives raise or lower the signal.
Description: LTEA_HepaRG is a cell based, multiplexed-readout assay that uses HepaRG, a human liver cell line, with measurements taken at 48 hours after chemical dosing on a 96-well plate.LTEA_HepaRG_KRT19 is one of 102 assay component(s) measured in the LTEA HepaRG cell culture assay. It is a marker of Cell proliferation, survival, death.Data from the assay component LTEA_HepaRG_KRT19 was analyzed into 1 endpoint. This assay endpoint, LTEA_HepaRG_KRT19, was analyzed with bidirectional fitting relative to DMSO as the negative control and baseline of activity. Using a type of inducible reporter, measures of mRNA induction for gain or loss-of-signal activity can be used to understand regulation of transcription factor activity. To generalize the intended target to other relatable targets, this assay endpoint is annotated to the filaments intended target family, where the subfamily is keratin.
A total of 1060 chemcials from the ToxCast library were tested in eight-point concentration-response experiments. Cell culture and cytotoxicity assays were conducted at Thermo Fisher Scientific's Custom Services facility (Madison, WI). A single lot of human HepaRG cells (Thermo Fisher Scientific, Frederick, MD) was used for the cell culture experiments. 96-well format collagen type I coated plates of human HepaRG cells were prepared using established methods. Briefly, cryopreserved HepaRG cells were thawed, plated at a density of approximately 100,000 cells/well in HepaRG Thaw, Plate, and General Purpose media (HPRG770, Thermo Fisher Scientific), and incubated for 48 hours. 0.5% DMSO was selected as vehicle control to balance the requisite need of DMSO in HepaRG cultures to maintain differentiation (for example, baseline metabolism, proportions of hepatocytes vs. cholangiocytes), while enabling further hepatic receptor pathway activation (for example, PXR and CAR) in response to chemical exposure. 48 hours after plating, the culture medium was replaced with HepaRG Serum-Free Incudtion Media. Cells were exposed to each test chemical in duplicate and maintained in CO2 incubators for another 48 hours. Chemical plates were thawed to room temperature and 200x concentrations of treatment groups were prepared. 8-point conentration-reponse curves were made with the highest exposure at 100 uM, followed by half-log dilutions, all in 0.5% DMSO. Each test plate contained variouse controls, induction positive controls (1mM phenobarbital), cytotoxicity positive controls ([…] aflatoxin B1), vehicle controls (0.5% DMSO), and total lysis controls (0.5% DMSO). Cell morphology images were taken using an Essen IncuCyte FLR automated microscope, with six 96-well plates imaged in about 24 minutes. Images were captured and exported and JPEG files. Spent culture media was transfered to black-well plates for the LDH assay, and remaining media was sorted at -80 C for later use. Cells were treated with RLT buffer and frozen until shipped for gene expression analysis. Total RNA was isolated from the cell suspension in 75 uL of Buffer RLT (Qiagen, Germantown, MD 20874) by Quintiles/Expression Analysis (Durham, NC) using a custom isolation procedure. Total RNA from each plate well was transferred to a preamplification plate. Fluidigm's 96.96 Dynamic ArrayTM (Fluidigm, Amsterdam, the Netherlands) technology was used for gene expression analyses by quantitative reverse transcription polymerase chain reaction (qRT-PCR, performed by Quintiles/Expression Analysis, Durham, NC)89. Standard TaqManTM Assays (Applied Biosystems/ThermoFisher Scientific, Foster City, CA) were used to assess the expression of 93 genes selected based on their selectivity and sensitivity to important hepatic receptors known to be modulated by environmental chemicals; importance in human hepatocyte functionality; and hepatotoxicity. […]

SMILES | outcome | AC50
CC(C)CCCCCCOC(=O)CCCCC(=O)OCCCCCCC(C)C | inactive | 
c1ccc2c(c1)Cc1ccccc1-2 | inactive | 
O=C(O)Cc1cc(I)c(Oc2cc(I)c(O)c(I)c2)c(I)c1 |  | 0.0526 µM (active)
CCCCCCCC(=O)O | inactive | 
NC(=O)N(O)[C@@H]1C=C[C@H](Oc2cccc(Oc3ccc(F)cc3)c2)C1 | inactive | 
CCC(C)(C)C1CCC(O)CC1 (stereo not given) | inactive | 
CC(=O)NC1(c2cccc(F)c2)CCN(CC[C@@]2(c3ccc(Cl)c(Cl)c3)CN(c3ccccc3)C(=O)CO2)CC1 | inactive | 
c1ccc2c(c1)ccc1ccccc12 | inactive | 
N#C[C@@H]1CC(F)(F)CN1C(=O)CNC1CC2CCC(C1)N2c1ncccn1 (stereo not given in full) | inactive | 
CCCCC(CC)COC(=O)CCCCC(=O)OCc1ccccc1 (stereo not given) | inactive | 
O=C(OCCOCCOC(=O)c1ccccc1)c1ccccc1 | inactive | 
CCc1ccc(CCOc2ccc(CC3SC(=O)NC3=O)cc2)nc1 (stereo not given) |  | 31.3 µM (active)
CCCOC(=O)c1ccc(O)cc1 | inactive | 
CCCCOCCO | inactive | 
CCCCCCCCCCCCCCCS(=O)(=O)Oc1ccccc1 | inactive | 
CC(C)(C)c1cccc(C(C)(C)C)c1O | inactive | 
CN1CCC[C@H]1c1cccnc1 | inactive | 
Oc1cc2ccccc2c2ccccc12 |  | 27.1 µM (active)
CCCCCCC(=O)O | inactive | 
CCCCCCCCCCCCN1CCCC1=O | inactive | 

SMILES | outcome | AC50
CCCCCCCCC(=O)O | inactive | 
CC(O)CO (stereo not given) | inactive | 
CCc1nn(C2CCCCC2)c2cc(C3(C#N)CCC(C(=O)O)CC3)ccc12 (stereo not given) |  | 90.5 µM (active)
CCCCC(CC)COC(=O)CCCCC(=O)OCC(CC)CCCC (stereo not given) | inactive | 
Oc1cccc(O)c1 | inactive | 
CCOC(=O)CC(O)(CC(=O)OCC)C(=O)OCC | inactive | 
COc1ccc([N+](=O)[O-])cc1N | inactive | 
CCCOc1sc(C(=O)N2CCC(c3cc(CN)ccc3F)CC2)c(C)c1Br | inactive | 
CCCCCCCCCCCCc1ccccc1S(=O)(=O)O | inactive | 
O=C(O)c1ccccc1C(c1ccc(O)cc1)c1ccc(O)cc1 | inactive | 
OC1CCCCC1 | inactive | 
COCC(C)O (stereo not given) | inactive | 
CCN(CC)CCNc1ccc(CNC=O)c2sc3ccc(OC)cc3c(=O)c12 |  | 12.7 µM (active)
CCCCCCCCOC(=O)CCCCCCCCC(=O)OCCCCCCCC | inactive | 
CN(C)C=O | inactive | 
CC(C)(C)CC(C)(C)c1ccc(O)c(-n2nc3ccccc3n2)c1 | inactive | 
C=C(C)C(=O)OCCC(F)(F)C(F)(F)C(F)(F)C(F)(F)C(F)(F)C(F)(F)F | inactive | 
O=[N+]([O-])c1ccc(O)cc1 | inactive | 
Cc1cc(C)c(O)c(C)c1 | inactive | 
Nc1cccc2c(N)cccc12 |  | 22.6 µM (active)
